TMEM16A act: activates or potentiates the mouse TMEM16A chloride channel; hit rate 0.3% among 340,000; HEK293 TMEM16A/YFP-H148Q/I152L, iodide quench fluorescence; active compounds read low; B-score at 10 µM; Q8BHY3; AID 623877;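 active = fluorescence-ratio B-score plate-corrected deviation score at least 3 library SD below zero, with starting fluorescence score within 5 deviations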;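 also: channel opened by trigger with iodide after compound preincubation; score built on the fluorescence ratio of max minus min over baseline; more negative score means more quench and so TMEM16A activation or potentiation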
ANO1 block: inhibitors of mouse TMEM16A calcium-activated chloride channel; normalized B-score (activity score, 25-100; higher = stronger inhibition) at 10 µM; hit rate 1.2% among 310,000; Q8BHY3; HEK293 TMEM16A/YFP iodide influx fluorescence, ionomycin;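 active = ratio plate-corrected score three or more library SD toward inhibition, starting fluorescence score within five deviations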;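 also: score derived from kinetic fluorescence span divided by baseline fluorescence per well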
CHT allo act: human CHT allosteric activation. Q9GZV3. CHT-expressing cells, membrane potential dye, choline EC20; active compounds read high; LV-AA mutant CHT in HEK293 cells. B-score at 10 µM. hit rate 0.49% among 310,000. AID 488977;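 active = initial fluorescence not abnormally high and integrated response B-score, plate-corrected, over 3 SD above library mean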
Target sequence (Q9GZV3 whole entry, looked up): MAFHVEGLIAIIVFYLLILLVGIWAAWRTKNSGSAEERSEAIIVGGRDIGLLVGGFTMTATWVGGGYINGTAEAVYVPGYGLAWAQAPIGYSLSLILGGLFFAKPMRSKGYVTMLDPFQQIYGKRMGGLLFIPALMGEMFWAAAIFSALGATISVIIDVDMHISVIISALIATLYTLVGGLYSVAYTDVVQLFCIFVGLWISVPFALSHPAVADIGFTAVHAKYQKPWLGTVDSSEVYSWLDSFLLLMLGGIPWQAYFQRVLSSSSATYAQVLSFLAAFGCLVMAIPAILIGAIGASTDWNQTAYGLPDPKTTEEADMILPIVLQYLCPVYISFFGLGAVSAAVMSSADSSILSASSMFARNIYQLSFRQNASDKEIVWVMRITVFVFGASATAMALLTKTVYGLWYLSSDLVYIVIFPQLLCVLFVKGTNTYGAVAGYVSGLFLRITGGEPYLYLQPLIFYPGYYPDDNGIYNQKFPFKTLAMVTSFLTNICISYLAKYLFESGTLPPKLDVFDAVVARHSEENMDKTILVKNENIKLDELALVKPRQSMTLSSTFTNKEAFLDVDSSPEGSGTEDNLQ
CHT inh: inhibitors of human choline transporter CHT; Q9GZV3; hit rate 0.86% among 310,000; CHT-expressing cells, membrane potential dye, choline response; active compounds read low; B-score at 10 µM;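 active = B-score over 3 SD under the library average, and starting fluorescence ratio not unusually high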;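 also: choline stimulus applied at its EC90 after an EC20 pre-addition; B-score computed on integrated fluorescence ratio after choline addition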
CHT inh conf: confirmation of human choline transporter CHT inhibitors; CHT activity remaining % of control (active compounds read low), % at 10 µM; shares compounds with CHT inh; hit rate 70% among 2,400; CHT-expressing cells, choline membrane potential dye; LV-to-AA substituted CHT, HEK293 cells;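 active = choline transporter activity left, mean of duplicates at 10 µM, below buffer-only control mean minus 3 SD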;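 also: depolarization triggered by choline at its EC90 following an EC20 pre-addition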
HEK293 CHT ctr: activity in parental HEK293 cells lacking CHT; shares compounds with CHT inh; membrane potential dye, choline response; active = decrease or increase beyond buffer ±3SD; membrane potential ratio readout (active if shifted either direction beyond buffer ±3SD; no single direction) at 10 µM; hit rate 4% among 2,400;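 also: parental cells lack the transporter so any hit is non-specific; ratio is peak minus trough fluorescence over baseline after EC90 choline challenge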
Large screens that a line does not name were inactive (follow-up assays come after a bar, where shown). Rows were chosen to be rich in hits. Some 2.4% of all compounds tested hit in one or more screens of this group.

O=C(c1cccc(C(=O)N2CCN(Cc3ccccc3)CC2)c1)N1CCN(Cc2ccccc2)CC1	ANO1 block 25
N#C/C(=N\O)c1nc2ccccc2s1	none
COc1cccc(OC)c1OCCCCc1c(C)n[nH]c1C	none
CCOc1ccc(OCCNCc2ccc(OC(C)C(=O)N(C)C)c(OCC)c2)cc1 (stereo unspecified)	none
O=C(N/N=C/c1cccc(Oc2ccccc2)c1)c1cccc(Br)c1	none
Cc1ccc2cc(C=O)c(N3CCOCC3)nc2c1C	none
O=C(COC(=O)c1ccccc1Oc1ccccc1)NCc1ccco1	CHT inh -5.4 | CHT inh conf inactive | HEK293 CHT ctr inactive
CCOc1cc(/C=N/NC(=O)c2ccc(CN3CCOCC3)cc2)ccc1OC	CHT inh -9 | CHT inh conf inactive | HEK293 CHT ctr inactive
Clc1ncc(CN2CCN(c3ccccc3)CC2)s1	none
O=C(CNC(=O)C1COc2ccccc2O1)Nc1cc(Cl)ccc1Cl (stereo unspecified)	none (no result: ANO1 block, CHT allo act, CHT inh)
Cc1ccc(C(=O)N/C(=C\C=C\c2ccccc2)C(=O)NCc2ccco2)cc1	CHT inh -6.59 | CHT inh conf 53.6% | HEK293 CHT ctr inactive
CC1CCCCC1NC(=O)CCn1ccc2cc(S(=O)(=O)N3CCCC3)ccc21 (stereo unspecified)	CHT inh -6.2 | CHT inh conf 41% | HEK293 CHT ctr inactive
O=C(CSc1nnc(Cc2ccsc2)o1)c1ccccc1	CHT inh -5.2 | CHT inh conf 69.7% | HEK293 CHT ctr inactive
O=C(C1CCCC1)N1CCC(CO)(Cc2ccccc2Cl)CC1	none
CCOc1cccc(-c2nn(-c3ccccc3)cc2/C=C(/C#N)C(=O)NCCCn2ccnc2)c1	CHT inh -9.19 | CHT inh conf 61.2% | HEK293 CHT ctr inactive
CCc1c(C)nc2ncnn2c1NCCc1ccccc1	CHT inh -5.2 | CHT inh conf 47% | HEK293 CHT ctr inactive
Cc1ccc(C(=O)OC(C)C(=O)NC2CCCCC2C)cc1S(=O)(=O)N1CCCCC1 (stereo unspecified)	CHT inh -7.86 | CHT inh conf inactive | HEK293 CHT ctr inactive
Cc1cccc(N(Cc2ccccc2)C(=O)CN2C(=O)NC3(CCCC3)C2=O)c1	none (no result: ANO1 block, CHT allo act, CHT inh)
Nc1cc2ccncc2c2ccccc12	none
CCOc1ccc(Br)cc1CN(CC)CC	none
CCN1CCN(c2ncnc3c2cnn3-c2ccccc2)CC1	none
CCc1ccccc1NCC(=O)Nc1ccc(Cl)c(C(F)(F)F)c1	none
CCc1c(C)nc(SCC(=O)Nc2nc(-c3ccc(OC)cc3)cs2)[nH]c1=O	none
Cc1cc(NS(=O)(=O)c2ccc(NC(=O)c3ccc(Cl)cc3Cl)cc2)no1	CHT inh -9.4 | CHT inh conf 13% | HEK293 CHT ctr inactive
CCOC(=O)c1cnc2c(C(F)(F)F)cccc2c1N1CCN(C)CC1	CHT inh -10 | CHT inh conf 30% | HEK293 CHT ctr 3.3
CCCc1cc(Nc2c(C)n(C)n(-c3ccccc3)c2=O)n2c(nc3ccccc32)c1C#N	CHT inh -8 | CHT inh conf 38% | HEK293 CHT ctr inactive
Cc1cccc(N(C)C(=O)c2cc(S(=O)(=O)N3CCCC3)cn2C)c1	none
CCOC(=O)N1CCN(C(=O)c2ccc3c(c2)N(CC)CCS3)CC1	none
Cc1cc(OCCn2nc(C(=O)O)c3ccccc3c2=O)ccc1C(C)C	none (no result: ANO1 block, CHT allo act, CHT inh)
COCCCN=C1NN=C(c2cc(C)n(-c3ccccc3F)c2C)CS1	CHT inh -6.53 | CHT inh conf 32.7% | HEK293 CHT ctr inactive
O=C1C2CCCCC2C(=O)N1c1ccc(S(=O)(=O)Nc2ncccn2)cc1 (stereo unspecified)	none
CCCCCc1nc2sc3c(c2c(=O)n1NC(=O)c1ccc([N+](=O)[O-])cc1)CC(C)(C)OC3	ANO1 block 25, CHT inh -12.2 | CHT inh conf 28.3% | HEK293 CHT ctr inactive
CCOc1ccc(N(C)S(=O)(=O)c2ccc(C)c(C(=O)NCc3cccs3)c2)cc1	none (no result: ANO1 block, CHT allo act, CHT inh)
Nc1nc(Cl)nc2c1ncn2C1OCC(O)C(O)C1O (stereo unspecified)	none (no result: ANO1 block, CHT allo act, CHT inh)
Cc1ccc(-c2csc3ncnc(-n4nnc5ccccc54)c23)cc1	CHT inh -7.5 | CHT inh conf 63% | HEK293 CHT ctr inactive
O=C(CSc1nc2ccccc2c(=O)n1C1CC1)NCc1ccccc1	CHT inh -5.1 | CHT inh conf 67% | HEK293 CHT ctr inactive
Cn1c(CN2CCN(CCO)CC2)c(C#N)c2ccccc21	CHT inh -5.28 | CHT inh conf 40.8% | HEK293 CHT ctr inactive
c1ccc(CCNc2ncnc3scc(C4COc5ccccc5O4)c23)cc1 (stereo unspecified)	none
CC(C)CN1CCC(Oc2cccc(C(=O)NCCc3ccccc3)c2)CC1	CHT inh -11.8 | CHT inh conf 21.0% | HEK293 CHT ctr inactive
CCOC(=O)C1(Cc2cccc(F)c2)CCN(C(=O)c2cnc(C)cn2)CC1	none
CC1CCCCC1NC(=O)c1cccc(S(=O)(=O)N2CCN(C)CC2)c1 (stereo unspecified)	CHT inh -12 | CHT inh conf 2.1% | HEK293 CHT ctr inactive
C=CCNc1nc(SCC=C)nc2ccsc12	CHT inh -8.4 | CHT inh conf 25% | HEK293 CHT ctr inactive
CCc1c(C)nc2ncnn2c1NCCc1ccc(Cl)cc1	CHT inh -5.2 | CHT inh conf 63% | HEK293 CHT ctr inactive
CC(C)n1c(=S)[nH]c2cc(Cl)ccc21	CHT inh -6.88 | CHT inh conf 51.8% | HEK293 CHT ctr inactive
O=C(NCCCn1ccnc1)/C(=C\c1ccc(Br)cc1)NC(=O)c1ccccc1	CHT inh -5 | CHT inh conf 59% | HEK293 CHT ctr inactive
O=C(CCn1c(=O)c2ccccc2n(Cc2ccccc2)c1=O)NC1CCN(Cc2ccccc2)CC1	none
Oc1c(Br)cc(Br)c(/C=N/n2c(-c3ccccc3)n[nH]c2=S)c1Br	ANO1 block 100, CHT inh -6.8 | CHT inh conf 48% | HEK293 CHT ctr inactive
Cc1ccc(OCCNC(=O)CNC(=O)c2ccc(Cl)c([N+](=O)[O-])c2)cc1	none (no result: ANO1 block, CHT allo act, CHT inh)
c1ccc(CCNc2c3c(nc4ncnn24)CCC3)cc1	CHT inh -7.1 | CHT inh conf 44.0% | HEK293 CHT ctr inactive
CC1CCCN(C(=O)C2CCN(c3nc(-c4ccccc4)nc4c3CCC4)CC2)C1 (stereo unspecified)	none
COCCNC(=O)c1cc(-c2ccccc2OC)on1	CHT inh -7.4 | CHT inh conf inactive | HEK293 CHT ctr inactive
Cc1nnc(C)c2c(C)n(C(C)c3ccccc3)c(C)c12 (stereo unspecified)	none (no result: TMEM16A act)
